Test results: PubChem BioAssay (NCATS)
Results filed as inconclusive are left out. Activity calls are given as the source filed them. Unless noted, calls follow the shape of the full dose curve.

Assays:
[1] = qHTS for Inhibitors of the Functional Ribonucleoprotein Complex (vRNP) of Lassa (LASV) Arenavirus: LASV Primary Screen - GLuc reporter signal (AID 1347082; calls by dose curve; tested in HEK293 reporter line; also: nearly all actives have a fitted effect of over 60% in size)
[2] = qHTS for Inhibitors of the Functional Ribonucleoprotein Complex (vRNP) of Lassa (LASV) Arenavirus: Viability assay - alamar blue signal for LASV Primary Screen (AID 1347083; calls by dose curve; tested in HEK293 reporter line; also: nearly all actives have a fitted effect of over 80% in size)
[3] = qHTS for Inhibitors of the Functional Ribonucleoprotein Complex (vRNP) of Lymphocytic Choriomeningitis Arenaviruses (LCMV): Viability assay - alamar blue signal for LCMV Primary Screen (AID 1347085; calls by dose curve; tested in HEK293 reporter line; also: nearly all actives have a fitted effect of over 80% in size)
[4] = target: Nucleoprotein (Lymphocytic choriomeningitis virus (strain Armstrong)) (UniProt P09992); assay: qHTS for Inhibitors of the Functional Ribonucleoprotein Complex (vRNP) of Lymphocytic Choriomeningitis Arenaviruses (LCMV): LCMV Primary Screen - GLuc reporter signal (AID 1347086); also: nearly all actives have a fitted effect of over 70% in size
Chain of Nucleoprotein (Lymphocytic choriomeningitis virus (strain Armstrong)) (P09992 whole entry, looked up): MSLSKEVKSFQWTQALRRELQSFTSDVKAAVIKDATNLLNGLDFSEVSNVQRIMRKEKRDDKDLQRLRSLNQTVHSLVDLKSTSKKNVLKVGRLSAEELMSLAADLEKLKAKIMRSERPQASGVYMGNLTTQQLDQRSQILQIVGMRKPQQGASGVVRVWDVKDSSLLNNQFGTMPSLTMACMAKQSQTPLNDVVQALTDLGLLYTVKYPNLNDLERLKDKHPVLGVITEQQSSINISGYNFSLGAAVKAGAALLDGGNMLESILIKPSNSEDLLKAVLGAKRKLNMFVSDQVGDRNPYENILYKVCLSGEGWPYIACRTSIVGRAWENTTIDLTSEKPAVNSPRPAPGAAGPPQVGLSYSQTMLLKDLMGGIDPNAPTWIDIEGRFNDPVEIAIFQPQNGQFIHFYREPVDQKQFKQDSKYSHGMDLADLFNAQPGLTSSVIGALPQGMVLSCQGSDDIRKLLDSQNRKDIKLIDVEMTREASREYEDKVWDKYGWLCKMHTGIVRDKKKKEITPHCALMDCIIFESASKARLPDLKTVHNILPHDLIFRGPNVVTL

[5] = tested on: Zika virus NS2B-NS3 protease; assay: Primary screen GU AMC qHTS for Zika virus inhibitors (AID 1347154; active = well fitted curve in the direction sought with a large enough effect; an effect the other way counts as inactive or inconclusive; also: nearly all actives have a fitted effect of over 70% in size)
How it was run: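 Fluorogenic AMC-substrate cleavage by noncovalent NS2B-NS3 protease complex (25 nM, pH 8.0 Tris buffer with Tween 20) followed for 15 minutes at room temperature (~20% conversion). Percent inhibition from ex340/em450 signal change, fitted by 4-parameter Hill equation.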

[6] = Primary qHTS for small molecule stabilizers of the endoplasmic reticulum resident proteome: Secreted ER Calcium Modulated Protein (SERCaMP) assay (AID 1508630; active = well fitted curve in the direction sought with a large enough effect; an effect the other way counts as inactive or inconclusive)
How it was run: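 The SH-SY5Y reporter protocol was run at 3 concentrations up to 38.3 uM (primary) or 11 concentrations (follow-up): 16 h compound, 100 nM thapsigargin for 4 h, then extracellular luciferase luminescence.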

[7] = Validation of Assay for Modulators of Lamin A Splicing (AID 1459; active = well fitted curve in the direction sought with a large enough effect in the signal ratio; the % refers to the signal ratio;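 also: cells exposed to compound for two days before reading; ratio rise marks activators and ratio drop marks inhibitors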)
How it was run: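 Splicing correction read as GFP (500-530 nm) over DsRed2 (575-640 nm) object intensity after 48 h compound exposure of reporter HeLa S3 clones (600 cells/well, 2% FBS medium); ancitabine and cycloheximide titrations, 0.5% DMSO as vehicle.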

[8] = qHTS for differential inhibitors of proliferation of Plasmodium falciparum line 7G8 (AID 1815; active = well fitted curve in the direction sought with a large enough effect; an effect the other way counts as inactive or inconclusive;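 also: parasite growth measured after three days of incubation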)
[9] = qHTS for differential inhibitors of proliferation of Plasmodium falciparum line GB4 (AID 1816; active = well fitted curve in the direction sought with a large enough effect; an effect the other way counts as inactive or inconclusive;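 also: potency is read from the fitted curve at half-maximal effect; parasite growth measured after 72 h incubation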); details: Potency: Plasmodium falciparum GB4 proliferation inhibition
[10] = High Content Imaging Cell-Based qHTS for Inhibitors of the mTORC1 Signaling Pathway in MEF Cells (AID 2667; active = well fitted curve in the direction sought with a large enough effect; an effect the other way counts as inactive or inconclusive;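 also: Tsc2-/- p53-/- MEFs stably re-expressing wild-type Tsc2 exposed 24 h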)
How it was run: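 Tsc2-/-, p53-/- MEFs stably re-expressing WT Tsc2, grown in DMEM + 10% FBS, were treated with compounds for 24 hrs at 37 degree Celsius, fixed, and stained with Alexa-488 phospho-rpS6 Ser235/236 antibody plus Hoechst; results given as % positive cells.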

[11] = Validation screen for inhibitors of Lassa infection (AID 463096)
[12] = target: DNA polymerase III PolC-type (Bacillus subtilis (strain 168)) (UniProt P13267); assay: qHTS Validation Assay for the Inhibitors of DNA Replication in Gram-Positive Bacteria (AID 485295; active = well fitted curve in the direction sought with a large enough effect; an effect the other way counts as inactive or inconclusive;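 also: reconstituted holoenzyme with PolC plus beta clamp SSB and primase; PicoGreen fluorescence of double-stranded DNA made on primed circular M13 template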)
Chain of DNA polymerase III PolC-type (Bacillus subtilis (strain 168)) (P13267 whole entry, looked up): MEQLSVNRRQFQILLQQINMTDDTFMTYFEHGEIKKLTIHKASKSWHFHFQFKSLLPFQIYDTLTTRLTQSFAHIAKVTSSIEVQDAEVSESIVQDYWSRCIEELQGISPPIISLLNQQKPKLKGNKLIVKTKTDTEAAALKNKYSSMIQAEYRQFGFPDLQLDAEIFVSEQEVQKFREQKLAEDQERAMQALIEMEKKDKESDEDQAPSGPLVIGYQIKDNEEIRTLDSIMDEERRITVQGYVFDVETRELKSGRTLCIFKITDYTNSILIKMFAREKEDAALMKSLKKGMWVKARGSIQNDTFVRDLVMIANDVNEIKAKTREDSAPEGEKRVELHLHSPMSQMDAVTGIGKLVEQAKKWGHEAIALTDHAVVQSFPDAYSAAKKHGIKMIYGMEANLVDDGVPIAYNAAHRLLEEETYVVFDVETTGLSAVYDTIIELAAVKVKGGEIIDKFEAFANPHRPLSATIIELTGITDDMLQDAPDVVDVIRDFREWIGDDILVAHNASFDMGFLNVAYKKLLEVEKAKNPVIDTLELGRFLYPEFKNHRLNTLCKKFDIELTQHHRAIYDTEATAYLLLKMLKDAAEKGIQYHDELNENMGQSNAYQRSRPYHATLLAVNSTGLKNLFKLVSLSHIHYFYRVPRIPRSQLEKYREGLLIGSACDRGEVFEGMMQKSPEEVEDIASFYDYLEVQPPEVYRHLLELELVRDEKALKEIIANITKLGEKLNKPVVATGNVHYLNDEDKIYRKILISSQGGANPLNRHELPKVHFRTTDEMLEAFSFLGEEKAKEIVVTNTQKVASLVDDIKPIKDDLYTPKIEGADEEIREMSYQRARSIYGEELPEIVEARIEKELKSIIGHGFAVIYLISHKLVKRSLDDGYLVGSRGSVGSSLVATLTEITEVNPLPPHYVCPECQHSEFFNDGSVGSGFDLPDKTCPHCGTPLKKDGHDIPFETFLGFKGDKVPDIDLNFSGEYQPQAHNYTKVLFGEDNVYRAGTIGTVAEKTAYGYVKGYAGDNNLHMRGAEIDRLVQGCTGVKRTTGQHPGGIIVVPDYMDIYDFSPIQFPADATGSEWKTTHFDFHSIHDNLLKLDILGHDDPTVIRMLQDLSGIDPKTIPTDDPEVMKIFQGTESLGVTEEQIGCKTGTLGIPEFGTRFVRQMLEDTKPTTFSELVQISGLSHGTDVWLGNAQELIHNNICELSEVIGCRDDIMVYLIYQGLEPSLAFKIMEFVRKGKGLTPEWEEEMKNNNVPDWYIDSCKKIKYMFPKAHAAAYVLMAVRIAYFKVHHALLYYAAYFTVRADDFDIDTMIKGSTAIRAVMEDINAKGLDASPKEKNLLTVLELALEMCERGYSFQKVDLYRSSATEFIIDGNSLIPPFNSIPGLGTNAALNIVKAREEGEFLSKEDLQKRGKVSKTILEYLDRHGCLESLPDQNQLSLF
How it was run: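 Double-stranded DNA product detected by PicoGreen fluorescence after EDTA quench. Compound incubated with B. subtilis holoenzyme (PolC, beta subunit, SSB, primase) before substrate addition; primed replication of M13Gori with dNTPs and NTPs at room temperature; DMSO defines 0% inhibition.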

[13] = target: ATP-dependent 6-phosphofructokinase (Trypanosoma brucei brucei) (UniProt O15648); assay: qHTS Validation Assay to Find Inhibitors of T. brucei phosphofructokinase (AID 485368; active = well fitted curve in the direction sought with a large enough effect; an effect the other way counts as inactive or inconclusive); details: T. brucei PFK enzyme assay, qHTS 7-point titration; at 57.5 µM (top of the series)
Chain of ATP-dependent 6-phosphofructokinase (Trypanosoma brucei brucei) (O15648 whole entry, looked up): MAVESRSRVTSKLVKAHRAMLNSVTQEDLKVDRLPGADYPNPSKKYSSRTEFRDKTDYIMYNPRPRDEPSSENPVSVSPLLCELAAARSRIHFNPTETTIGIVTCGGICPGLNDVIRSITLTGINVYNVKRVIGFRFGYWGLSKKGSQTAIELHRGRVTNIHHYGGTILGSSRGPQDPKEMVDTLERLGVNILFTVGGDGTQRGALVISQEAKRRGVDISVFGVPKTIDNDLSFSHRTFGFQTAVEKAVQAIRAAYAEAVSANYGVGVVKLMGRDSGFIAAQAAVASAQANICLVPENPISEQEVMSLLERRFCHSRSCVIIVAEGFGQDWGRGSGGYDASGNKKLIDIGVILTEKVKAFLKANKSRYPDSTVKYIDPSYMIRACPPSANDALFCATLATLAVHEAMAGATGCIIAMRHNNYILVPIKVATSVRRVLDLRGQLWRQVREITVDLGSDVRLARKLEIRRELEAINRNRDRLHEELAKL
How it was run: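 ADP-Glo luminescence, two-step: residual ATP depleted, then ADP converted to ATP for luciferase. Enzyme 1.25 nM, F6P 0.5 mM, ATP 0.1 mM, pH 8.0 TEA buffer, 45 min RT. Curves fitted and classed by quality and efficacy.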

[14] = target: Arylsulfatase A (Homo sapiens) (UniProt P15289); assay: qHTS screen for enhancers of Arylsulfatase A (ASA1): LOPAC Validation Assay (AID 720538; active = well fitted curve in the direction sought with a large enough effect; an effect the other way counts as inactive or inconclusive)
Chain of Arylsulfatase A (Homo sapiens) (P15289 whole entry, looked up): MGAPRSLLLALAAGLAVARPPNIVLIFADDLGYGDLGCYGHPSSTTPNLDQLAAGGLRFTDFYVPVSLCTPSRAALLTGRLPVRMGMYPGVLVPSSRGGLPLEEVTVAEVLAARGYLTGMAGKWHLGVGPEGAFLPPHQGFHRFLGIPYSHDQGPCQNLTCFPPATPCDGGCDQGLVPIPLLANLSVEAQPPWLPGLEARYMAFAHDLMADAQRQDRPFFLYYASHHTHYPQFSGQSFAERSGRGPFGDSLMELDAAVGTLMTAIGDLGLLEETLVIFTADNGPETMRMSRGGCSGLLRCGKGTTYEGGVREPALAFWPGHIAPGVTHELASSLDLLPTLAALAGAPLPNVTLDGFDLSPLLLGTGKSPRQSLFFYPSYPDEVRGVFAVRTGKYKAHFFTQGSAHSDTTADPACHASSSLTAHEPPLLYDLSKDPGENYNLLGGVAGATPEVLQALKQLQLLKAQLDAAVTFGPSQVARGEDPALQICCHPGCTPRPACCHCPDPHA
How it was run: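 Enhancer assay in patient-derived MLD fibroblasts carrying ASA-I179S: 48 h compound exposure at 37 C, then 14 h room-temperature pNCS turnover (0.5 mM final) in lysis buffer. Read by fluorescence at 525/598 nm after NaOH stop.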

[15] = qHTS profiling of the MIPE4 collection as inhibitors of Plasmodium falciparum (3D7) proliferation (AID 743344; call rule not given here); details: P. falciparum 3D7 in erythrocytes, SYBR Green DNA fluorescence, 72 h; at 28.5 µM (top of the series) unless noted
How it was run: (§1)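 Parasite DNA was quantified by SYBR Green I fluorescence (ex 485, em 535 nm) after overnight lysis in saponin/Triton buffer at room temperature. Cultures at 0.3% parasitemia and 2.5% hematocrit were first exposed to compound for 72 h at 37 C; signals were normalised to artemisinin (0.29 uM) and vehicle wells.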

[16] = qHTS profiling of the MIPE4 collection as inhibitors of Plasmodium falciparum (DD2) proliferation (AID 743345; call rule not given here); details: P. falciparum Dd2 in erythrocytes, SYBR Green DNA, 72 h; at 28.5 µM (top of the series) unless noted
How it was run: as §1

[17] = qHTS profiling of the MIPE4 collection as inhibitors of Plasmodium falciparum (DD2) proliferation (Rep 2) (AID 743346; call rule not given here); details: P. falciparum Dd2 in erythrocytes, SYBR Green DNA, 72 h; at 28.5 µM (top of the series) unless noted
How it was run: as §1

[18] = qHTS profiling of the MIPE4 collection as inhibitors of Plasmodium falciparum (HB3) proliferation (AID 743347; call rule not given here); details: P. falciparum HB3 in erythrocytes, SYBR Green DNA, 72 h; at 28.5 µM (top of the series) unless noted
How it was run: as §1

[19] = Cytotoxicity counterscreen for inhibitors of SARS-CoV-2 cell entry (AID 1645845); also: nearly all actives have a fitted effect of over 50% in size
How it was run: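 ATP-content luminescence (ATPLite 1step, 15 min RT) read after 48 h compound exposure of Expi293F cells stably expressing human ACE2; normalized to cells-only wells and media-only wells.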

[20] = Primary qHTS to identify inhibitors of SARS-CoV-2 cell entry (AID 1645846); details: activity change, negative = inhibition: at 57.1 µM (top of the series) unless noted; also: nearly all actives have a fitted effect of over 45% in size
How it was run: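 Entry measured by luciferase signal 48 h after adding SARS-CoV-2-S pseudotyped MLV particles to HEK293-ACE2 cells preincubated 1 h with compounds. Normalisation: bald particles and spike particles.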

COc1ccc2[nH]c3c(c2c1)CCNC3C (stereo not drawn)
inactive: Potency [1] | Potency [2] | Potency [3] | Potency [4] | Potency [5] | Potency [6]

CCOC(=O)[C@H](CCc1ccccc1)N[C@@H](C)C(=O)N1[C@@H](C(=O)O)C[C@H]2CCC[C@@H]21
inactive: Potency [1] | Potency [2] | Potency [3] | Potency [4]

CN1C2CCC1CC(OC(=O)C(CO)c1ccccc1)C2 (stereo not drawn)
-16.5%: activity change, negative = inhibition [20]
88.6%: parasite growth, % of DMSO control [15]
active: Potency [9] 8.91 µM
94.5%: parasite growth remaining, % of DMSO control (lower = more inhibition) [16]
108%: growth, % of control [18]
62.2%: parasite growth, % of control (lower = inhibition) [17]
inactive: outcome [7] | Potency [8] | Potency [10] | Potency [11] | Potency [12] | outcome [13] | Potency [14] | Potency [1] | Potency [2] | Potency [3] | Potency [4] | Potency [19]
